From PubChem
ALDH1A1 inh: ALDH1A1 (human) enzyme inhibition; Purified ALDH1A1, NADH fluorescence, propionaldehyde substrate; P00352; AID 1030; Potency, µM (top dose mostly 75.3 µM), inactives show top-dose activity, negative = inhibition, usual class: inhibitors; hit rate 7.3% among 220,000;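 further: potency means the concentration at half of the fitted maximal effect; plate controls were no enzyme wells and a reference inhibitor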
HPGD block: inhibitors of human 15-hydroxyprostaglandin dehydrogenase (HPGD); P15428; purified HPGD, NADH fluorescence kinetic, PGE2 substrate; Potency, µM, without a hit: top-dose activity change, negative = inhibition, actives largely listed as inhibitors; hit rate 4.3% among 150,000; further: potency means the concentration at half of the fitted maximal effect
Target sequence (P15428 whole entry, looked up): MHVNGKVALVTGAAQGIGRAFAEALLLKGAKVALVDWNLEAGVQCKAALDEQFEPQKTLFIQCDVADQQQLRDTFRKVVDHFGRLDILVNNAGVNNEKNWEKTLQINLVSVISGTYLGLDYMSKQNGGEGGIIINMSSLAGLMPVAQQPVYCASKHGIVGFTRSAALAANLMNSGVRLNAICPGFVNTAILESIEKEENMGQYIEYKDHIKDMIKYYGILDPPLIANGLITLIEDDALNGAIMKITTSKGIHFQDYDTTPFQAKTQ
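NADH formation kinetics: reaction with 30 uM PGE2 and 1 mM NAD+ (final), 20 nM enzyme, Tris-HCl pH 8 with Tween 20, after 15 min compound preincubation at room temperature. Fluorescence change, last versus first of five reads.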
PNC inhibitor: blocks assembly of the perinucleolar compartment; activity change (PNC), negative = inhibition, % at 10 µM; PC3M PTB-GFP, PNC prevalence imaging, 16 h; active compounds read low; hit rate 3.1% among 140,000; AID 2417;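 active means readout at or below -70, meaning at least 70% loss of cells showing the perinucleolar compartment, a nuclear body marking cancer cells; inconclusive means readout between -30 and a set limit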;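 further: plate controls were DMSO wells for no effect and camptothecin positive control wells for full effect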
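PC3M cells stably expressing PTB-GFP, 750–1000 cells/well, treated 16 h at 37 °C with compound (23 nl of library stock), in duplicate. After paraformaldehyde fixation and Hoechst stain, imaged at 20x; PNC prevalence scored by image analysis.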
IMPase inh: membrane-permeable compound that blocks inositol monophosphatase; CHO-M1 cells, IP1 accumulation, HTRF TR-FRET ratio; inhibition (IP1 accumulation), % at 46.1 µM; 120,000 tested, under 10 active; AID 901; active means well fitted curve in the direction sought with a large enough effect in the signal ratio, not every such curve was filed as active; inconclusive means small, poorly fitted or top-dose-only effect, or a change in a side signal; inactive means no such curve, though single readings can be large or run the other way; the % refers to the signal ratio;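 further: cells stimulated with carbachol in lithium chloride buffer; plate controls were DMSO basal wells for no effect and reference inhibitor wells for full effect; higher means more IMPase inhibition seen as more IP1 and lower FRET ratio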
Target sequence (P97697 whole entry, looked up): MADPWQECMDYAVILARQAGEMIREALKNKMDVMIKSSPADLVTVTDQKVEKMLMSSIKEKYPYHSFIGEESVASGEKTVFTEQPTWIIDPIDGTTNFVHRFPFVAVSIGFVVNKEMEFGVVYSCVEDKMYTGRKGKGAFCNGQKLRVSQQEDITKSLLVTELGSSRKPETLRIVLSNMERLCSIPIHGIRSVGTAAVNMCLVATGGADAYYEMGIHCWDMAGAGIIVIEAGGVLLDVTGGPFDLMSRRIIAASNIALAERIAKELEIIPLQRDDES
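CHO-M1, 2000 cells/well, cultured 16–30 h; cpd up to 46 uM; carbachol (50 uM solution, stimulation buffer w/ 50 mM LiCl, pH 7.4), 30 min 37C; IP-One TR-FRET, 10 min RT; Ex 320/Em 665, 620; Hill-fit AC50.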
IMPase Li inh: membrane-permeable IMPase blocker, potentiated with lithium; CHO-M1 cells, IP1 TR-FRET (IP-One), carbachol + lithium; Potency, µM (top dose mostly 59.4 µM), inactives show top-dose activity, negative = IMPase inhibition, usual class: inhibitors; hit rate 0.35% among 210,000; active means well fitted curve in the direction sought with a large enough effect; inconclusive means small, poorly fitted or top-dose-only effect, or another doubt; inactive means no such curve, though single readings can be large; an effect the other way counts as inactive or inconclusive;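 further: IP1 builds up when IMPase is blocked and the TR-FRET signal falls; potency means the concentration at half of the fitted maximal effect; plate controls were basal vehicle for no effect and high inhibitor control for full effect; nearly all actives have a fitted effect of over 50% in size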
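CHO-M1, 2000 cells/well, 16–30 h culture; cpd + low Li+, 30 min 37C; lysis with d2-IP1/Eu-anti-IP1 Ab, 10 min RT; TR-FRET 665/620 ratio and 620 channel; AC50 via Hill.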
ALOX12 inhib: 12-hLO (ALOX12) enzyme inhibition | P18054 | purified 12-hLO, xylenol orange hydroperoxide absorbance | Potency, µM (top dose mostly 57.1 µM), for the others: top-dose activity change, negative = inhibition, most hits filed as inhibitors | hit rate 0.12% among 150,000 | AID 1452; active means well fitted curve in the direction sought with a large enough effect; inconclusive means small, poorly fitted or top-dose-only effect, or another doubt; inactive means no such curve, though single readings can be large; an effect the other way counts as inactive or inconclusive; further: potency means the concentration at half of the fitted maximal effect; nearly all actives have a fitted effect of over 55% in size
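Purified human 12hLO (150 nM final) was preincubated with compounds for 15 min at room temperature in 25 mM Hepes pH 7.0, 0.01% Triton X-100, then reacted with 40 uM arachidonic acid for 30 min. Hydroperoxide was detected with ferrous iron/xylenol orange.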
* marks the source's active call; other numbers are inactive results; ? = inconclusive; / = no result shown; [ ] = dose if it differs, or a comment. Rows were chosen to be rich in hits. Some 11% of all compounds tested hit in one or more screens of this group. Unless noted, the call rests on the fitted dose curve; in most records, active means well fitted inhibition curve with a large enough effect (not every such curve was filed as active); inconclusive means small, poorly fitted or top-dose-only effect, or another doubt; inactive means no such curve, though single readings can be large or run the other way. Unless noted, on the % scale 0 is the no-effect control and ±100 the full control effect.

SMILES | ALDH1A1 inh | HPGD block | PNC inhibitor | IMPase inh | IMPase Li inh | ALOX12 inhib
CC(C)(C)c1ccc(OCC(=O)N2CCCCCC2)c(Br)c1 | ? | / | / | / | 20% | /
CCCCc1cc2c(cn1)=C(OC(=O)CCC(=O)OC)C(C)(OC(=O)CC)C(=O)C=2 (stereo not drawn) | ? | -6% | / | / | 6% | 2%[11.4 µM]
CCOC(=O)c1c(C)oc2c1c(C(c1ccncc1)N1CCOCC1)c(O)c1ccccc12 (stereo not drawn) | 13µM* | -27% | -27 | 3 | 51%[38.3 µM] | ?
COc1ccc2c(C=O)cn(C)c2c1 | 2.2µM* | / | / | / | 2% | /
Cc1ccc(-n2c(Cc3cccn3C)nnc2SCC(=O)Nc2ccc3c(c2)OCO3)cc1 | ? | -20% | 0 | -18 | -7%[38.3 µM] | -8%
COc1ccc(N=C/C=C2\C=C(c3ccccc3)OC(C)(C)O2)cc1 | 2.2µM* | -29% | -15 | 14 | 22% | -8%
Cc1ccc(C2(O)CN(c3ccccc3)C3=[N+]2CCS3)cc1 (stereo not drawn) | 1% | 0% | 12 | -4 | 11% | -2%
O=C(NCc1ccc2c(c1)OCO2)c1nn(-c2ccccc2)c(=O)c2ccccc12 | 5.6µM* | -16% | -22 | 0 | 41%[38.3 µM] | -10%
CNC(=O)c1ccccc1 | -4% | -7% | / | / | 9% | 3%
Cc1ccsc1CN1CC(=O)N(c2c(C)cccc2C)C1=S | 6% | / | / | / | -3% | /
O=C(NNC(=S)NCc1ccco1)c1ccc(Cl)s1 | -12% | 0% | 7 | -4 | 7%[38.3 µM] | -7%
Brc1ccc(-c2cn3cc(Cc4ccccc4)sc3n2)cc1 | / | / | / | -5 | / | /
COc1ccc(NC(=O)CN2CCCCC2)cc1 | -18% | -25% | -6 | -4 | 3%[38.3 µM] | -5%
O=C(NC(=S)Nc1ccccn1)c1ccc([N+](=O)[O-])cc1 | 6% | 4% | -85* | / | 4% | 2%
CCN(c1cccc(C)c1)S(=O)(=O)c1ccc2[nH]c(=O)c(=O)[nH]c2c1 | ? | ? | -103* | -2 | 6%[38.3 µM] | 1%
NC(=O)c1ccccc1NC(=S)NC(=O)CCc1ccccc1 | 13µM* | 28µM* | -108* | / | 1% | -2%
c1cncc(-c2nc(N3CCCCCC3)c3ccccc3n2)c1 | 1.4µM* | -20% | 1 | 1 | -4%[38.3 µM] | -12%
C=CCn1c(SCc2nc3ccccc3nc2C)nnc1-c1ccoc1C | 1.6µM* | 25µM* | ? | -5 | 32%[38.3 µM] | -6%
O=C(CN1C(=O)NC2(CCOc3ccccc32)C1=O)Nc1cccc(Cl)c1 (stereo not drawn) | 2% | / | / | / | 8% | /
CN(C)c1ccc(N/C=C/C(=O)c2ccco2)cc1 | 28µM* | 35µM* | ? | 32 | 68%[38.3 µM] | -15%
CCOC(=O)N1CCN(c2ccc(C(=O)c3ccccc3)cc2F)CC1 | ? | 28µM* | 7 | 3 | -4%[38.3 µM] | -10%
COC(=O)N1CCN(c2ccc(C)c(C)c2)CC1 | 6% | / | / | / | 12% | /
CCOC(=O)c1c(NC(=O)c2c(-c3ccccc3)noc2C)sc(C)c1-c1ccccc1 | ? | ? | -103* | -9 | 27%[38.3 µM] | -4%
Cc1ccc(S(=O)(=O)N(C(=O)c2ccncc2)c2ccc(OC(=O)c3ccncc3)c3ccccc23)c(C)c1 | 7.9µM* | 28µM* | 22 | 15 | 47%[38.3 µM] | -9%
CCOC(=O)c1nn(-c2ccc(C)c(C)c2)c(=O)c2c(N)scc12 | -3% | / | ? | 2 | / | ?
SMILES | ALDH1A1 inh | HPGD block | PNC inhibitor | IMPase inh | IMPase Li inh | ALOX12 inhib
Nc1ccc(C(=O)C[C@H](N)C(=O)O)cc1O | -3%[13.5 µM] | -5% | / | / | -2% | 2%[11.4 µM]
COc1ccc(-c2cc(C(=O)N3CC4(C)CC3CC(C)(C)C4)no2)cc1 (stereo not drawn) | -15% | 35µM* | -11 | -4 | 18%[38.3 µM] | 1%
Nc1ncnc2c1ncn2[C@H]1O[C@@H](CO)[C@@H](O)[C@H]1N | 5%[13.5 µM] | -11% | / | / | -1% | -5%[11.4 µM]
Cc1ccccc1S(=O)(=O)Cc1ccc(C(=O)NCc2ccc(F)cc2)o1 | -6% | / | / | / | 3% | /
S=c1[nH]nc(Nc2ccccc2Cl)s1 | 1.4µM* | / | / | / | 6% | /
CS(=O)(=O)Nc1cccc(-c2nc(Nc3ccncc3)c3ccccc3n2)c1 | 5% | / | / | / | 41% | /
O=C(CSc1nnc(-c2ccccc2O)o1)N1CCc2ccccc2C1 | 22µM* | -27% | -2 | 9 | 4%[38.3 µM] | -13%
Cc1cc(C)n(-c2nc3c(c(=O)[nH]c(=O)n3C)n2CC(O)COc2ccccc2C)n1 (stereo not drawn) | -2% | -16% | 43 | -2 | -4%[38.3 µM] | -5%
Cc1ccc(S(=O)(=O)CCC(=O)OCc2ccccc2F)cc1 | ? | / | / | / | 10% | /
Cc1cccc2c1c1ccc3c(c1n2C)C(=O)C=CC3=O | 0.32µM* | / | / | / | / | /
CCN=C(N)CSS(=O)(=O)O | -7%[13.5 µM] | -1% | / | / | -3% | 1%[11.4 µM]
CC(C)Cn1nnnc1S(=O)(=O)Cc1cccc(C#N)c1 | 3.5µM* | -29% | / | / | 10% | /
CC(=O)N1CCC[C@@]2(CCN(C(=O)Nc3cccc(C#N)c3)C2)C1 | 16% | -1% | / | / | 1% | 7%
Cc1cccc2sc(NC(=O)C3CCN(S(=O)(=O)c4cc([N+](=O)[O-])ccc4Cl)CC3)nc12 | 7.1µM* | -20% | 12 | 22 | 15% | -14%
COc1ccc2c(c1)C1=C(CC2)C(c2ccc(C)cc2)NC(=S)N1 (stereo not drawn) | 0.4µM* | / | / | / | -4% | /
O=C(/C=C1\NCC2c3ccccc3CCN2C1=O)c1ccccc1 (stereo not drawn) | 20µM* | -19% | 15 | 1 | 8%[38.3 µM] | 0%
COc1cc([N+](=O)[O-])cc2sc(NC(=O)C(C)(C)C)nc12 | -2% | / | / | / | 6% | /
O=C(NC1CCc2ccccc21)C1CCN(S(=O)(=O)c2ccc(Cl)cc2)CC1 (stereo not drawn) | 7% | -20% | -3 | 3 | -1% | -3%
Cc1ccc(C2CC(=O)NC(SCc3ccccc3)=C2C#N)o1 (stereo not drawn) | -103% | 22µM* | -26 | 5 | -19%[38.3 µM] | ?
CCc1nc(SCC(=O)N2CCCC2)c2ccccc2n1 | 12% | -20% | 2 | 3 | 9%[38.3 µM] | 2%
Cc1ccccc1NCc1ccc(O)c2ncccc12 | 4µM* | -2% | -11 | 13 | 4% | ?
O=C1C(c2ccc(C(F)(F)F)cc2)=C(Nc2ccc(Cl)cc2)c2ccccc21 | / | / | / | 2 | / | /
Cc1ccccc1C(=O)c1c[nH]c(C(=O)NCc2ccco2)c1 | 20µM* | -17% | 25 | 4 | -2%[38.3 µM] | -13%
